Read-out in assay [1]: Intercellular Adhesion Molecule 1 (ICAM1), ICAM1 (gene 3383)
Put plainly: BSK_BE3C_ICAM1: BioMAP Diversity Plus: BE3C Assay for Intercellular Adhesion Molecule 1 (ICAM1) Biomarker Activity (AID 2284278).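 For outcome: cell-surface ICAM-1 protein level quantified by ELISA.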 The note with it: primary human bronchial epithelial cells. The method in brief: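 Measured by ELISA: ICAM-1 expressed by primary human bronchial epithelial cells 24 h after compound treatment, with upward-direction fitting versus DMSO vehicle.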

Read-out in assay [2]: Interferon-inducible T-cell alpha chemoattractant (ITAC), CXCL11 (gene 6373)
Briefly: BSK_BE3C_ITAC: BioMAP Diversity Plus: BE3C Assay for Interferon-inducible T-cell alpha chemoattractant (ITAC) Biomarker Activity (AID 2284279). The note with it: primary human bronchial epithelial cells. The method in brief: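 Steps: dose human bronchial epithelial cells with chemical; incubate 24 h; measure I-TAC by ELISA; fit endpoint in positive direction against DMSO control. Cytotoxicity was checked in parallel cultures by SRB staining at harvest.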

Read-out in assay [3]: Interleukin-8 (IL8), CXCL8 (gene 3576)
Briefly: BSK_BE3C_IL8: BioMAP Diversity Plus: BE3C Assay for Interleukin-8 (IL8) Biomarker Activity (AID 2284280). The note with it: primary human bronchial epithelial cells. The method in brief: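 ELISA read-out of IL-8 in human lung bronchial epithelial primary cell cultures, 24 h post-dosing; endpoint analysed as signal increase relative to DMSO baseline.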

Read-out in assay [4]: Epidermal growth factor receptor (EGFR), EGFR (gene 1956)
Put plainly: BSK_BE3C_EGFR: BioMAP Diversity Plus: BE3C Assay for Epidermal growth factor receptor (EGFR) Biomarker Activity (AID 2284281). Particulars: primary human bronchial epithelial cells. The method in brief:
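Primary human lung bronchial epithelial cells; compound, 24 h; EGFR measured by ELISA; positive-direction fit vs DMSO baseline.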

Read-out in another assay: KRT18 (gene 3875)
Briefly: BSK_BE3C_Keratin818: BioMAP Diversity Plus: BE3C Assay for Keratin 818 Biomarker Activity (AID 2284282). Particulars: primary human bronchial epithelial cells. The method in brief:
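BE3C: human bronchial epithelial primary cells, 24 h exposure, Keratin 8/18 ELISA; DMSO = negative control/baseline; cytotoxicity by parallel SRB stain (0.1% SRB after 10% TCA fixation, 560 nm).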

Read-out in assay [5]: Matrix Metallopeptidase 9 (MMP9), MMP9 (gene 4318)
Put plainly: BSK_BE3C_MMP9: BioMAP Diversity Plus: BE3C Assay for Matrix Metallopeptidase 9 (MMP9) Biomarker Activity (AID 2284283). Particulars: primary human bronchial epithelial cells. The method in brief:
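MMP9 is measured by ELISA after a 24 h compound exposure of primary human bronchial epithelial cultures. Parallel SRB staining gives overt cytotoxicity. Values fitted in the positive direction against DMSO.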

Read-out in assay [6]: Plasminogen activator inhibitor-1 (PAI1), SERPINE1 (gene 5054)
Briefly: BSK_CASM3C_PAI1: BioMAP Diversity Plus: CASM3C Assay for Plasminogen activator inhibitor-1 (PAI1) Biomarker Activity (AID 2284284).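 Note: PAI-1 protein level measured by ELISA 24 h after dosing.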 Particulars: primary human coronary artery smooth muscle cells.

Read-out in assay [7]: Monocyte Chemoattractant Protein-1 (MCP1), CCL2 (gene 6347)
Briefly: BSK_hDFCGF_MCP1: BioMAP Diversity Plus: hDFCGF Assay for Monocyte Chemoattractant Protein-1 (MCP1) Biomarker Activity (AID 2284285). Particulars: primary human foreskin fibroblasts. The method in brief: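 Human foreskin fibroblasts (hDFCGF system) were exposed to compound and secreted MCP-1 was measured by ELISA after 24 hours. Activity was fitted relative to DMSO. Cytotoxicity was checked by SRB total-protein staining in parallel cultures.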

Read-out in assay [8]: Intercellular Adhesion Molecule 1 (ICAM1), ICAM1 (gene 3383)
Put plainly: BSK_hDFCGF_ICAM1: BioMAP Diversity Plus: hDFCGF Assay for Intercellular Adhesion Molecule 1 (ICAM1) Biomarker Activity (AID 2284287). Particulars: primary human foreskin fibroblasts. The method in brief:
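Primary human foreskin fibroblasts (hDFCGF system) dosed with chemical; ICAM-1 quantified by ELISA at 24 h relative to DMSO. Parallel SRB total-protein staining to assess overt cytotoxicity.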

Read-out in assay [9]: TIMP metallopeptidase inhibitor 2 (TIMP2), TIMP2 (gene 7077)
Put plainly: BSK_hDFCGF_TIMP2: BioMAP Diversity Plus: hDFCGF Assay for TIMP metallopeptidase inhibitor 2 (TIMP2) Biomarker Activity (AID 2284289). Particulars: primary human foreskin fibroblasts. The method in brief: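 Primary human foreskin fibroblasts in the hDFCGF system, dosed for 24 h; TIMP-2 level measured by ELISA, fitted in the positive direction against DMSO; cytotoxicity checked in parallel by sulforhodamine B total protein staining.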

Read-out in assay [10]: Matrix Metallopeptidase 1 (MMP1), MMP1 (gene 4312)
Put plainly: BSK_BF4T_MMP1: BioMAP Diversity Plus: BF4T Assay for Matrix Metallopeptidase 1 (MMP1) Biomarker Activity (AID 2284270). The note with it: primary human bronchial epithelial cells with fibroblasts. The method in brief: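 Co-culture of human bronchial epithelial cells and dermal fibroblasts; MMP-1 levels measured by ELISA 24 hours after chemical dosing, relative to DMSO. Cytotoxicity checked in parallel cultures by SRB total-protein staining.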

Read-out in assay [11]: Matrix Metallopeptidase 3 (MMP3), MMP3 (gene 4314)
Briefly: BSK_BF4T_MMP3: BioMAP Diversity Plus: BF4T Assay for Matrix Metallopeptidase 3 (MMP3) Biomarker Activity (AID 2284271). The note with it: primary human bronchial epithelial cells with fibroblasts. The method in brief:
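Co-culture of human bronchial epithelial cells and dermal fibroblasts dosed 24 h; MMP-3 measured by ELISA, positive-direction fit versus DMSO. Cytotoxicity tracked by SRB total-protein staining (560 nm) in parallel cultures.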

Read-out in assay [12]: Tissue plasminogen activator (tPA), PLAT (gene 5327)
Briefly: BSK_BF4T_tPA: BioMAP Diversity Plus: BF4T Assay for Tissue plasminogen activator (tPA) Biomarker Activity (AID 2284272). The note with it: primary human bronchial epithelial cells with fibroblasts. The method in brief:
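tPA level quantified by ELISA at 24 h post-treatment in bronchial epithelial/dermal fibroblast co-cultures, gain of signal scored against DMSO baseline. Parallel cultures stained with 0.1% SRB (560 nm) to flag overt cytotoxicity.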

Read-out in assay [13]: Plasminogen Activator Inhibitor-1 (PAI1), SERPINE1 (gene 5054)
Briefly: BSK_BF4T_PAI1: BioMAP Diversity Plus: BF4T Assay for Plasminogen Activator Inhibitor-1 (PAI1) Biomarker Activity (AID 2284273). Particulars: primary human bronchial epithelial cells with fibroblasts. The method in brief:
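Co-culture of human bronchial epithelial cells and dermal fibroblasts exposed to compound for 24 h. PAI-1 measured by ELISA; activity fitted in positive direction versus DMSO. Parallel SRB staining assessed overt cytotoxicity.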

Assay [14] is described as follows: BSK_BF4T_SRB: Viability Assessment in the BioMAP Diversity Plus: BF4T Assay (AID 2284274).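 For AC50: total cell protein by sulforhodamine B staining as a cytotoxicity measure.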 Particulars: primary human bronchial epithelial cells with fibroblasts. The method in brief:
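Co-culture of human bronchial epithelial cells and dermal fibroblasts (BioMAP BF4T) exposed 24 h. Total protein by sulforhodamine B staining (0.1% SRB after 10% TCA fixation, 560 nm) in parallel cultures; fitted vs DMSO.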

Read-out in assay [15]: urokinase Plasminogen Activator (uPA), PLAU (gene 5328)
Put plainly: BSK_BF4T_uPA: BioMAP Diversity Plus: BF4T Assay for urokinase Plasminogen Activator (uPA) Biomarker Activity (AID 2284275). The note with it: primary human bronchial epithelial cells with fibroblasts. The method in brief: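 Co-culture of human bronchial epithelial cells and dermal fibroblasts; uPA quantified by ELISA 24 hours after dosing, fitted relative to DMSO. Parallel SRB total-protein staining assessed overt cytotoxicity.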

Read-out in assay [16]: Matrix Metallopeptidase 9 (MMP9), MMP9 (gene 4318)
Put plainly: BSK_BF4T_MMP9: BioMAP Diversity Plus: BF4T Assay for Matrix Metallopeptidase 9 (MMP9) Biomarker Activity (AID 2284276). Particulars: primary human bronchial epithelial cells with fibroblasts. The method in brief:
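Co-culture of human bronchial epithelial cells and dermal fibroblasts dosed for 24 h; MMP-9 quantified by ELISA and fitted upward versus DMSO. Cytotoxicity monitored in parallel cultures by SRB total-protein staining at the biomarker time point.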

Read-out in assay [17]: Interleukin-8 (IL8), CXCL8 (gene 3576)
Put plainly: BSK_IMphg_IL8: BioMAP Diversity Plus: IMphg Assay for Interleukin-8 (IL8) Biomarker Activity (AID 2284277). Particulars: primary human endothelial cells with macrophages. The method in brief:
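Co-culture of human venular endothelial cells and macrophages exposed to chemicals for 24 h; IL-8 quantified by ELISA and compared against the DMSO baseline, with SRB total-protein staining in parallel cultures for cytotoxicity.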

Read-out in assay [18]: Vascular cell adhesion molecule 1 (VCAM1), VCAM1 (gene 7412)
Briefly: BSK_IMphg_VCAM1: BioMAP Diversity Plus: IMphg Assay for Vascular cell adhesion molecule 1 (VCAM1) Biomarker Activity (AID 2284286). Particulars: primary human endothelial cells with macrophages. The method in brief: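 Human venular endothelial cells co-cultured with macrophages; VCAM-1 quantified by ELISA 24 h after dosing, fitted in the positive direction against DMSO. Cytotoxicity was checked in parallel cultures by SRB total-protein staining (0.1% SRB after 10% TCA fixation, 560 nm).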

Read-out in another assay: CD40, CD40 (gene 958)
Briefly: BSK_IMphg_CD40: BioMAP Diversity Plus: IMphg Assay for CD40 Biomarker Activity (AID 2284288). Particulars: primary human endothelial cells with macrophages. The method in brief: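 Venular endothelial cells co-cultured with macrophages (human primary), CD40 measured by ELISA 24 h after dosing. Positive-direction fit vs DMSO baseline; cytotoxicity tracked by SRB total-protein staining in parallel cultures.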

“And” between values parts separate entries of the source, which are not always exact repeats. Equal values may be shown once. Where a structure was tested more than once in an assay, its records may differ in their call. The source made the active and inactive calls. Rule for the calls: active = hit-call score of the fitted dose curve at least 0.9, where 1 is the maximum; inactive = score below 0.9.

On to `COC(=O)Cc1ccccc1`, for which the result (in assay [1]; in assay [2]; in assay [3]; in assay [4]; with KRT18 (gene 3875); in assay [5]) was inactive. The result in assay [6], in assay [7], in assay [8] and in assay [9] was inactive.

One may read the AC50 as the concentration giving half of the maximal activity seen. In the case of `O=C(O)C(F)(F)C(F)(F)C(F)(F)C(F)(F)C(F)(F)C(F)(F)F`, the outcome in assay [10], in assay [11], in [12], in assay [13], in assay [14] and in assay [15] was inactive. Also, the outcome in [16], in assay [17], in assay [1], in assay [2], in assay [3] and in assay [4] was inactive. The outcome (in the assay with KRT18 (gene 3875); in assay [5]; in assay [6]; in [7]; in [18]; in assay [8]) was inactive. Besides, the outcome with CD40, CD40 (gene 958) was “inactive”; in [9] it was “inactive”. In addition, the AC50 is 24.6 µM (active) in assay [16], 40.5 µM (active) in assay [17] and 30 µM (active) in [5].

Regarding `CC(=O)OC(c1ccccc1)C(Cl)(Cl)Cl` (stereo not drawn), the outcome (in assay [1]; in assay [2]; in assay [3]; in [4]; in the assay with KRT18 (gene 3875); in assay [5]) was inactive. Also, the outcome in assay [6], in assay [7], in [8] and in assay [9] was inactive.

For the compound `O=C(O)CCC(F)(C(F)(F)F)C(F)(F)F`, the outcome in assay [10], in assay [11], in assay [12], in assay [13], in assay [14] and in assay [15] was inactive. For the same compound, the result in assay [16], in assay [17], in assay [1], in assay [2], in [3] and in assay [4] was inactive. Besides, the outcome (in the assay with KRT18 (gene 3875); in [5]; in [6]; in [7]; in assay [18]; in [8]) was inactive. The outcome with CD40, CD40 (gene 958) was “inactive”; in assay [9], “inactive”.

With `O=C(O)C(F)(F)C(F)(F)C(F)(F)C(F)(F)C(F)(F)C(F)(F)C(F)(F)C(F)(F)C(F)(F)C(F)(F)F`, the concentration at half-maximal activity (AC50) is 5.11 µM (active) and 5.66 µM (active) in assay [10]; 5.26 µM (active) and 3.33 µM (active) in assay [11]; 4.42 µM (active) and 5.58 µM (active) in [12]; 5.2 µM (active) and 6.13 µM (active) in [13]; 5.49 µM (active) and 5.63 µM (active) in [14]; 6.49 µM (active) and 6.17 µM (active) in assay [15]. Moreover, the half-maximal activity concentration (AC50) in assay [16] is 4.36 µM (active) and 5.37 µM (active); in assay [1], 5.73 µM (active) and 6.33 µM (active); in assay [2] it was 2.65 µM (active) and 2.84 µM (active); in assay [3], 4.19 µM (active) and 3.81 µM (active); in assay [4], 4.31 µM (active) and 2.34 µM (active); with KRT18 (gene 3875), 4.21 µM (active) and 5.29 µM (active). The AC50 in assay [5] was 3.77 µM (active) and 3.33 µM (active); in assay [7] it was 5.24 µM (active) and 5.63 µM (active); in assay [8], 5.12 µM (active) and 5.47 µM (active); in [9] it was 6.09 µM (active) and 5.21 µM (active). The outcome was “inactive” in assay [17]; “inactive” in assay [6]; “inactive” in assay [18]; “inactive” in the assay with CD40, CD40 (gene 958).

Source of the values: PubChem BioAssay (EPA / NIEHS).
